In PubChem BioAssay AID624504 (Sanford-Burnham Center for Chemical Genomics, 2012) one finds inhibition data, which are given here for 27 molecules.

Out of some 5,000 compounds screened, about 3,900 (78%) were called active. Cut-off read from the data, not from the text of the source: active = inhibition above about 22%; inactive = the rest. So high a share suggests a set chosen from earlier hits. Not all results are given here.

As usually defined, the inhibition is the relative decrease from the control value, in per cent.

This assay can be described thus: fluorescence retest of MPTP screen hits in isolated mitochondria, single concentration (AID 624504).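 Note: 0% = DMSO vehicle and 100% = positive control.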 To be noted: membrane potential, Rhodamine 123 fluorescence, at 10 µM, stronger effect = higher value.
For `O=C1CCCN1CCCNC(=S)Nc1ccc(F)c(Cl)c1`, the inhibition is 90.3% (active).

Turning to `COc1cc(NC(=O)c2ccccc2NS(=O)(=O)c2ccc(Cl)s2)cc(OC)c1`, the inhibition was 75.8% (active).

On to `O=C(c1ccncc1)N1CCN(S(=O)(=O)c2cc(C(F)(F)F)cc(C(F)(F)F)c2)CC1`, for which the inhibition was 99.7% (active).

Consider `Cc1ccc(CC(=O)Nc2ccc(OC(F)F)c(Cl)c2)cc1C`, for which the inhibition was 89.8% (active).

`CC(=N\NC(=O)c1cc(Br)ccc1O)/C(=N/O)C(=O)Nc1ccccc1`: the inhibition is 78.4% (active).

With `CCCc1nc2scc(-c3ccc(C)cc3)c2c(=O)n1N`, the inhibition is 20.9% (active).

Take `Cn1nc(C(F)(F)F)c(C(=O)Nc2cccc(C(F)(F)F)c2)c1SCc1ccc(Cl)cc1`: the inhibition was 63.4% (active).

On to `CN(C)Cc1ccc(F)cc1Sc1cc(Cl)ccc1Cl`, for which the inhibition was -3.35% (inactive).

For the molecule `COc1ccc(-c2nc3cc(C)ccn3c2NC2CCCCC2)cc1SC1CCCCC1`, the inhibition is 77.5% (active).

On to `O=C(Cc1c(F)cccc1Cl)Nc1ncc([N+](=O)[O-])s1`, for which the inhibition is 98.1% (active).

As for `O=C(NCCOc1ccccc1F)Nc1ccc(Br)cc1`, the inhibition was 71.7% (active).

Take `Cc1ccc(NC(=O)Nc2nnc(-c3ccncc3)s2)cc1`: the inhibition is 81.7% (active).

On to `O=C(Nc1nc(-c2ccc3c(c2)OCO3)cs1)c1ccncc1`, for which the inhibition was 42.8% (active).

As to `O=C(NNc1ccccc1Cl)C(O)(c1cccc(C(F)(F)F)c1)c1cccc(C(F)(F)F)c1`, the inhibition was 83.9% (active).

For `O=C(NC1CCN(Cc2ccccc2)CC1)c1cc(Br)c(Br)[nH]1`, the inhibition was 9.55% (inactive).

Regarding `O=C(Nc1cccc(S(=O)(=O)Nc2ccc(Cl)cc2)c1)c1ccc2c(c1)OCCO2`, the inhibition is 80.9% (active).

Regarding `O=C(NCCc1ccc2c(c1)OCCO2)c1cc2ccccc2o1`, the inhibition is 51.1% (active).

Take `CS(=O)(=O)c1sc(C(=O)NC(=S)Nc2ccc(OC(F)(F)F)cc2)c2c1C=CCC2`: the inhibition is 71.2% (active).

With `Cc1nc2nc(SCC(=O)Nc3cccc(F)c3)[nH]c2cc1Br`, the inhibition was 81.1% (active).

On to `Cc1ccc(C)c(S(=O)(=O)N2CCN(c3ncnc4sccc34)CC2)c1`, for which the inhibition was 104% (active).

Consider `COc1ccccc1CNc1nc(Nc2ccccc2Cl)c2sccc2n1`, for which the inhibition was 67% (active).

For `CSc1nsc(NC(=O)Nc2ccccc2)n1`, the inhibition is 89.7% (active).

On to `Cc1ccccc1C(=O)NC(=S)Nc1ccc(N2CCN(C(=O)c3ccccc3)CC2)cc1`, for which the inhibition was 81.8% (active).

As for `NC(N)=N/N=C/c1ccc(Cl)c([N+](=O)[O-])c1`, the inhibition was -8.15% (inactive).

Turning to `NS(=O)(=O)c1ccc(NC(=S)Nc2ccc(Br)c(Cl)c2)cc1`, the inhibition is 76% (active).

With `N#C/C(=C(/O)Cc1cccc2ccccc12)c1nc2ccccc2s1`, the inhibition is 69.1% (active).

On to `O=C(NNc1c2ccccc2nc2ccccc12)c1cc2ccccc2cc1O`, for which the inhibition was 31.4% (active).
